High-throughput results deposited in PubChem by National Center for Advancing Translational Sciences (NCATS).
Most compounds without a hit are left out; they make up all but 19% or so of the library.
TDP1 cell CPT: growth inhibition of DT40 Tdp1-/-;hTDP1 cells with camptothecin (screen for TDP1 inhibitors) | chicken DT40 Tdp1-/-;hTDP1 cells + 20 nM CPT, ATP luminescence, 48 h | Potency, µM (doses to about 46.2 µM), for the others: at the highest dose activity change, negative = growth inhibition, hits mostly inhibitors | actives 12% (n = 420,000) | AID 686979; note: potency is the fitted concentration of half-maximal effect; % is set by controls: 0 for no effect and ±100 for the full control effect; nearly all actives have a fitted effect of over 55% in size
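Cell growth measured by CellTiter-Glo luminescence after a minimum 48 h, 37 C compound exposure with 20 nM CPT in Tdp1-knockout DT40 cells stably expressing hTDP1, seeded 400/well; qHTS titration format.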
TDP1 inh: TDP1 (human) enzyme inhibition. recombinant TDP1, AlphaScreen DNA substrate cleavage. Q9NUW8. actives 0.28% (n = 350,000). AID 485290. Potency, µM (titrated, usually from 130 µM), without a hit: at the top dose activity change, negative = inhibition, usual class: inhibitors; note: potency is the fitted concentration of half-maximal effect; % is set by controls: 0 for no effect and ±100 for the full control effect; nearly all actives have a fitted effect of over 40% in size
Target sequence (Q9NUW8 whole entry, looked up): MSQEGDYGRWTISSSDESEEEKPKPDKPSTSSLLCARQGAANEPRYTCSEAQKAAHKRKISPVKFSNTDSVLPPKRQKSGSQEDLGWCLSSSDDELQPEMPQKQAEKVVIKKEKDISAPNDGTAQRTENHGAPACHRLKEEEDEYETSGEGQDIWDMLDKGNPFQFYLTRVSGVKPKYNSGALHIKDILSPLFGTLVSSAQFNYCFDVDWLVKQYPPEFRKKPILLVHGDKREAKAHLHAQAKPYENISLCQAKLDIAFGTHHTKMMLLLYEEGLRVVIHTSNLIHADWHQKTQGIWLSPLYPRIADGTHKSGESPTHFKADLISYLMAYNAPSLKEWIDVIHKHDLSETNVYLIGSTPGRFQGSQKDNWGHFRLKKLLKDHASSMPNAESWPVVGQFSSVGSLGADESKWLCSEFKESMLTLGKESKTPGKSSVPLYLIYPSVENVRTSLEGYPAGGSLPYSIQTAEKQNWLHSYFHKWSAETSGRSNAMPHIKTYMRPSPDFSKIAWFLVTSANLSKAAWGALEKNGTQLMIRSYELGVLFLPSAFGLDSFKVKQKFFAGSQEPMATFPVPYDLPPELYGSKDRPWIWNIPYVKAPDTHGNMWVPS
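E. coli-derived human Tdp1, 1 nM final. Cpd preinc 15 min RT; substrate 15 nM final, 5 min RT; AS bead mix 10 ug/ml final, 10 min RT. Signal loss = tyrosine-FITC cleavage. No-enzyme wells = max signal.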
IL-1B inflam inh: inhibitors of inflammasome signaling (IL-1 beta secretion); THP-1 LPS/ATP IL-1B secretion, AlphaLISA, 16 h; active compounds read low; activity change, % at 57.5 µM; actives 4.7% (n = 360,000); AID 743279; in the data active = activity change below about -50%; inconclusive = mostly about -30% to -49%; note: % is set by controls: 0 for no effect and ±100 for the full control effect
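Secreted IL-1B measured by AlphaLISA bead assay after 16 h compound exposure of THP-1 cells; compounds (final up to 57.5 uM) added 1 h before LPS (250 ng/mL) and ATP (1.25 mM) stimulation; lower signal means less secretion.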
TDP1 cell noCPT: qHTS for Inhibitors of human tyrosyl-DNA phosphodiesterase 1 (TDP1): qHTS in cells in absence of CPT; DT40 Tdp1-/- hTDP1 cells, no CPT, ATP luminescence, 48 h; Potency, µM (series often up to 46.2 µM), for inactives: top-dose activity change, negative = growth inhibition, actives largely listed as inhibitors; actives 15% (n = 420,000); AID 686978, 2013; note: potency is the fitted concentration of half-maximal effect; % is set by controls: 0 for no effect and ±100 for the full control effect; nearly all actives have a fitted effect of over 55% in size
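Compound effects on proliferation are scored in DT40 Tdp1-/-;hTDP1 cells in the absence of CPT. ATP levels (CellTiter-Glo luminescence) are recorded after a ≥48 hr, 37 °C incubation.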
TGFb SMAD3 inh: blocks TGF-b signaling. HepG2 CAGA-GFP TGF-b/SMAD3 reporter, GFP fluorescence, 18 h; TGF-beta stimulated, 500 pg/mL final. actives 1.2% (n = 410,000). Potency, µM (highest dose often 46.1 µM), without a hit: at the highest dose activity, negative = inhibition, hits mostly inhibitors; note: potency is the fitted concentration of half-maximal effect; % is set by controls: 0 for no effect and ±100 for the full control effect; nearly all actives have a fitted effect of over 65% in size
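Inhibition of TGF-beta-driven CAGA-GFP reporter expression in HEPG2 cells is measured by cellular GFP fluorescence after 18 h stimulation with 500 pg/mL recombinant TGF-beta in 1% FBS medium at 37 degrees C.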
HepG2 viability: kills HepG2 cells in TGF-b inhibitor counter-screen | HepG2 CAGA-GFP viability, ATP luminescence, 18 h | Potency, µM (top dose mostly 46.1 µM), inactives show top-dose activity change, negative = cytotoxicity, hits mostly cytotoxic | actives 0.76% (n = 410,000); note: potency is the fitted concentration of half-maximal effect
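CellTiter-Glo luminescence gave cytotoxicity after 18 hours at 37 degrees C. The cells were HepG2 CAGA-GFP in 1% FBS DMEM, stimulated with 500 pg/mL TGF-beta after compound addition. %Activity was normalised to no-cell wells (complete cell-killing) and DMSO (no toxicity), and curves were fitted and classified.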
Numbers without * were called inactive; ? = inconclusive; . = no result given; [ ] = another dose, or the depositor's remark. Unless noted, calls come from the whole dose curve; as a rule, active = well fitted curve in the direction sought with a large enough effect; inconclusive = small, poorly fitted or top-dose-only effect, or another doubt; inactive = no such curve, though single readings can be large; an effect the other way counts as inactive or inconclusive.

SMILES	TDP1 cell CPT	TDP1 inh	IL-1B inflam inh	TDP1 cell noCPT	TGFb SMAD3 inh	HepG2 viability
COc1ccc(-c2onc(C)c2C)cc1S(=O)(=O)N1CCC(C)CC1	?	3%	.	?	0%	-14%
COCC(=O)N(C)c1nnc(-c2ccccn2)s1	5%	-5%	0	-4%	-5%	11%
CC(C)Cn1cc(NC(=O)N2CCN(c3cccc(C(F)(F)F)c3)CC2)c2ccccc2c1=O	15µM*	3%	.	16µM*	-27%	-44%
O=C(CCC1N=C2c3ccccc3N=C(SCc3ccccc3Cl)N2C1=O)NCc1ccco1 (centres undefined)	?	6%	?	18µM*	-17%	-20%
Cc1nc2c(OCc3ccc(F)cc3)cccn2c1N(C)C(=O)CCC1CCCC1	?	.	-25	23µM*	-3%	-11%
CCc1cccc(NC(=O)CCc2c(C)nc3c(c2C)c(=O)n(C)c(=O)n3C)c1	23µM*	6%	.	?	-19%	-13%
CCN(C)c1cc2c(c3c1ccn3C)C1CCC2C1 (centres undefined)	?	.	-14	?	-3%	-6%
Cc1ccc(CCNS(=O)(=O)c2ccc3c(c2)NC(=O)C(C)C(=O)N3)cc1 (centres undefined)	-22%	.	15	23µM*	-3%	-1%
CCOC(=O)c1ccc(-c2c(-c3ccc4c(c3)OCO4)noc2-c2ccsc2)cc1F	?	.	21	?	9%	3%
O=S(=O)(c1ccccc1)c1nnn2c1nc(NC1CCCCCC1)c1sccc12	-24%	-3%	.	-17%	18%	3%
Cc1ccc(-c2nn(CC(=O)NC3CCCCC3)c3c2cnc2ccccc23)cc1	?	5%	.	0%	-21%	8%
CC(C)Oc1ccc(CSC(=N)N)cc1	-27%	0%	15	-28%	-1%	-10%
CN(C)CCSc1nc(-c2ccccc2)nc2c1CCCC2	12µM*	1%	-71*	16µM*	7%	-23%
O=C(N/N=C/c1cc([N+](=O)[O-])cc(Br)c1O)C12CC3CCC(CC(C3)C1)C2	?	11%	0	23µM*	?	-56%
CCCc1cc(=O)[nH]c2nnc(SCCC(C)C)n12	-3%	3%	.	2%	1%	-1%
COc1cc(/C=C(\C#N)c2nc3ccc(C)cc3[nH]2)ccc1OCc1ccc(C)cc1	12µM*	4%[12.3 µM]	.	8.2µM*	?	-6%
NC(=O)CCn1cnc2ccccc21	18%	-2%	0	1%	0%	-65%
COc1cccc(NC(=O)CN(Cc2ccccc2)S(=O)(=O)c2ccc3nc(C)sc3c2)c1	?	6%	.	26µM*	?	4%
O=C(c1cn(-c2ccccc2)nc1-c1cccs1)N1CCN(c2ccccn2)CC1	?	11%	4	21µM*	-20%	-4%
CC1CC(C)C[N+](=C2C=C(N3CCCC3)CC(C)(C)C2)C1 (centres undefined)	0.21µM*	0%	?	0.0082µM*	?	-46%
COc1cccc(OCC(=O)Nc2cc(Cl)ccc2Oc2ccccc2)c1	-12%	-3%	-2	9%	-1%	-13%
O=S(=O)(c1ccc2c(c1)CCN2)N1CCOCC1	-2%	-7%	2	5%	0%	-2%
